DRD3 antagonist: qHTS of D3 Dopamine Receptor Antagonist: qHTS | D3R cells, DiscoveRx beta-arrestin luminescence, antagonist mode; active compounds read low | max response, negative = inhibition, % | 2.5% of 360,000 active; in the data active = max response below about -50%; inconclusive = no clear call, values can overlap the other calls; also: % is scaled to controls: 0 for no effect and ±100 for the full control effect
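Cells expressing the human receptor were seeded at 1500 cells/well, incubated overnight at 37 degrees C in 5% CO2, then exposed to library compounds with dopamine controls for 90 minutes at 37 degrees C before luminescent detection.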
D3 ag: qHTS of D3 Dopamine Receptor Agonist: qHTS | D(3) dopamine receptor (Homo sapiens), P35462 | D3R DiscoveRx beta-arrestin cells, luminescence, 90 min | max activation, % | 0.58% of 410,000 active; in the data active = max activation above about 30%; also: 0% is about no effect
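Agonist mode: compounds and dopamine controls were applied to plated cells for 90 min at 37 degrees C after an overnight attachment at 1500 cells/well. Luminescent read-out followed 30 - 60 minutes at room temperature with DiscoveRx detection reagent.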
D1 potentiator: Potentiators of Human D1 Dopamine Receptor: qHTS; D(1A) dopamine receptor (Homo sapiens), P21728; HEK293 TREx D1 cells, calcium flux, dopamine EC20 potentiation; potentiation, % at 10 µM; 0.036% of 360,000 active; AID 504651, 2011; in the data active = potentiation above about 30%; also: 0% is about no effect
Target sequence (P21728 whole entry, looked up): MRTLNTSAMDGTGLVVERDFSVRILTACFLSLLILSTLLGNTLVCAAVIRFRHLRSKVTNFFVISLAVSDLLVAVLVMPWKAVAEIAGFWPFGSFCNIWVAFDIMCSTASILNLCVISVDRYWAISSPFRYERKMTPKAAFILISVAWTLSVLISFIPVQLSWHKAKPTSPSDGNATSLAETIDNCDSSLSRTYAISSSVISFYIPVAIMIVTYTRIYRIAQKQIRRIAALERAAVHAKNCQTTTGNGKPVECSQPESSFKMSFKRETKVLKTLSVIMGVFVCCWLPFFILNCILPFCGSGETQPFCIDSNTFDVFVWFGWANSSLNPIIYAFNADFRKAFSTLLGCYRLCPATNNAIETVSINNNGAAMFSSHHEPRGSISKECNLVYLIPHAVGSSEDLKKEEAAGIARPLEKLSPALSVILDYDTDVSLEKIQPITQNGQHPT
D1 ag: Allosteric Agonists of the Human D1 Dopamine Receptor: qHTS; activation, % at 2 µM; HEK293 T-REx D1 cells, calcium flux, agonist mode; AID 504660, 2011; 1% of 360,000 active; D(1A) dopamine receptor (Homo sapiens), P21728; in the data active = activation above about 30%; also: 0% is about no effect
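Tetracycline-induced HEK293 TREx D1 cells, force-coupled to calcium signalling, were dye-loaded with a no-wash calcium kit. Compound was pin-added after a 10 s baseline. Fluorescence was read kinetically at 1 cycle/s for 180 s, with calcium rises flagged as agonism.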
D1 antag: Antagonist of Human D 1 Dopamine Receptor: qHTS; 3.2% of 360,000 active; activity change, negative = inhibition, % at 10 µM; D(1A) dopamine receptor (Homo sapiens), P21728; HEK293 TREx D1 cells, calcium flux, dopamine EC80; active compounds read low; AID 504652, 2011; in the data active = activity change below about -30%; also: % is scaled to controls: 0 for no effect and ±100 for the full control effect
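Inducible Hek293 Trex D1 cells (tetracycline, overnight, 30 C). Calcium dye 30–90 min RT. Antagonist mode: EC80 dopamine added after 180 s compound read.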
The depositor's hits bear a star; ? = inconclusive; . = not tested or not shown; ! = not confirmed by another sample. A selection: hits, their analogues and other compounds. The true share with any hit is near 6.1%.

SMILES | DRD3 antagonist | D3 ag | D1 potentiator | D1 ag | D1 antag
C[C@@H]1CN([C@@H](C)CO)C(=O)c2cccc(NC(=O)Nc3ccc(F)cc3)c2O[C@@H]1CN(C)Cc1ccc(Oc2ccccc2)cc1 | -71* | -14 | . | . | .
Cc1coc2c(C)c3oc(=O)c(CCC(=O)N4CCCCC4)c(C)c3cc12 | . | 0 | 5 | -1 | -12
COC(=O)c1ccc(OCCCCN2CC(C)OC(C)C2)cc1 (stereo unspecified) | -75* | -15 | 4 | 0 | 10
COC1=C(Nc2ccc(O)cc2)C(=O)c2ccccc2C1=O | -29 | 5 | -3 | 5 | -6
Cc1cccc(C(=O)NC(=S)Nc2ccccc2C(=O)O)c1 | -2 | -4 | 10 | 1 | 2
O=C(C(=O)c1ccc(O)cc1)c1ccccc1 | 12 | 0 | 0 | 1 | 6
c1ccc(N2CCN(c3ncnc4scc(-c5cccs5)c34)CC2)cc1 | 39 | 51* | 3 | -3 | -6
CC1(C)C[C@H](O)[C@]2(CO)CC[C@]3(C)C(=CCC4[C@@]5(C)CC[C@H](O)C(C)(C)C5CC[C@]43C)[C@@H]2C1 (stereo partly specified) | 32 | 8 | 7 | 4 | 19
CCOc1ccc(NS(=O)(=O)c2ccc(C(=O)NCc3ccccn3)cc2)cc1 | 5 | 6 | -19 | 33* | 8
COC(=O)c1ccccc1NC(=O)CN1CCC(C(=O)c2ccc3c(c2)OCCO3)CC1 | 43 | 40* | 2 | 7 | -32*
CCc1c(-c2ccccc2)ncn1Cc1cccc(-c2ccccc2)c1 | 10 | 4 | . | . | .
Cc1ccccc1NC(=O)CSC(N)=O | -11 | -4 | -2 | 10 | 7
COc1ccc2c(c1)c1c(c(=O)n(Cc3ccccc3)c(=O)n1CC(=O)Nc1ccc(C)cc1C)n2C | . | 1 | -1 | -1 | -65*
CCOc1ccc(NC(=O)C(=O)NCCN2CCN(C(=O)c3ccc(C)cc3)CC2)cc1 | -60* | -22 | -1 | 0 | -1
C=CCNCCCCOc1ccccc1-c1ccccc1 | -93* | -38 | -13 | 19 | -2
CCCS(=O)(=O)N1CC(=O)N(c2cc(C)cc(C)c2)C(C)(C(=O)NC2CCCCCC2)C1 (stereo unspecified) | . | -10 | 0 | -2 | -31*
O=C(NCC(c1cccs1)N1CCOCC1)c1cc(-c2ccc(F)cc2)nc2ccccc12 (stereo unspecified) | -69* | -13 | 4 | 3 | 5
Cc1ccc(NC(=O)C2CCC(CNS(=O)(=O)c3ccc4c(c3)CCCC(=O)N4)CC2)c(C)c1 (stereo unspecified) | . | 6 | 3 | 5 | -3
CCc1ccccc1NS(=O)(=O)c1ccc(OC)c2ncccc12 | 80 | 31*! | -2 | 8 | 10
COc1ccc(C(CNC(=O)C(C)Oc2ccc(Br)cc2)N2CCCC2)cc1 (stereo unspecified) | -81* | -23 | 4 | 4 | 6
COc1ccc(Cc2nnc(NC(=O)CSc3ccc(Cl)cc3)s2)cc1OC | . | . | 2 | 98* | 64
C[C@@H]1CN(C(=O)c2ccc(OC3CCN(S(=O)(=O)N(C)C)CC3)cc2)C[C@H](C)O1 | -2 | -11 | 2 | 3 | -30*
COc1cccc(CNC(=O)C2CCN(S(=O)(=O)c3cnc[nH]3)CC2)c1 | -20 | -4 | -1 | 5 | -39*
CN(C)C(/C=C/Nc1ccccc1F)=C(C#N)C#N | 2 | -6 | -2 | 2 | -34*
O=C(Cn1cc(SCc2ccccc2F)c2ccccc21)N1CCCCCC1 | . | -2 | -2 | 7 | 5
O=C(CN1CCN(Cc2ccccc2)CC1)NCCNc1ccc([N+](=O)[O-])cn1 | -19 | -5 | -1 | 2 | 6
CCOc1cc(/C=C2\N=C(SCC)SC2=O)cc([N+](=O)[O-])c1OC(C)=O | -97* | -8 | 0 | 2 | -10
O=c1cc(O)c(Cl)c[nH]1 | . | 6 | . | . | .
CCOc1ccc(CO[C@@H]2O[C@H](CO)[C@@H](O)[C@H](O)[C@H]2NC(C)=O)cc1OC | 21 | 12 | 4 | 4 | -3
O=C(O)c1cccc2c1/C(=N/Nc1ccc([N+](=O)[O-])cc1[N+](=O)[O-])c1ccccc1-2 | -54* | -6 | 3 | 3 | 1
